# Test results as given in the supplement of paper PMC8728848.
# The sample as a whole holds a higher share of the strongest signals than the screen did.
# B1: CFEM-SCL (Saccharomyces cerevisiae), O13547 (protein)
# chain: MRATTLLSSVVSLALLSKEVLATPPACLLACVAQVGKSSSTCDSLNQVTCYCEHENSAVKKCLDSICPNNDADAAYSAFKSSCSEQNASLGD
# Experiments:
# Assay in all cases: glycan array binding signal (z-score within array); higher = stronger binding
# Settings in all cases: glycan notation: IUPAC condensed, linker removed
# [1] = biological target: Fuc(a1-2)Gal(b1-3)[Fuc(a1-4)]GlcNAc(b1-3)[Fuc(a1-3)[Gal(b1-4)]GlcNAc(b1-6)]Gal(b1-4)Glc
# Method in brief: (§1)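 From the Consortium for Functional Glycomics database, 3228 arrays were curated, keeping only those whose protein sequence was available. Binding is given as a within-array Z-score averaged across arrays sharing a protein sequence and across linkers. Negative Z-scores can be read as non-binding.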
# [2] = biological target: Fuc(a1-2)Gal(b1-4)GlcNAc(b1-2)[Fuc(a1-2)Gal(b1-4)GlcNAc(b1-4)]Man(a1-3)[Fuc(a1-2)Gal(b1-4)GlcNAc(b1-2)Man(a1-6)]Man(b1-4)GlcNAc(b1-4)GlcNAc
# Method in brief: as §1
# [3] = biological target: Fuc(a1-2)Gal(b1-4)GlcNAc(b1-3)GalNAc
# Method in brief: as §1
# [4] = biological target: Fuc(a1-2)Gal(b1-4)[Fuc(a1-3)]GlcNAc(b1-3)GalNAc
# Method in brief: as §1
# [5] = biological target: Fuc(a1-2)Gal6S(b1-3)GlcNAc
# Method in brief: as §1
# [6] = biological target: Fuc(a1-2)[Gal(a1-3)]Gal(b1-3)GlcNAc(b1-6)GalNAc
# Method in brief: as §1
# [7] = biological target: Fuc(a1-2)[Gal(a1-3)]Gal(b1-4)GlcNAc(b1-3)GalNAc
# Method in brief: as §1
# [8] = biological target: Fuc(a1-2)[GalNAc(a1-3)]Gal(b1-3)GlcNAc(b1-6)GalNAc
# Method in brief: as §1
# [9] = biological target: Fuc(a1-2)[GalNAc(a1-3)]Gal(b1-4)[Fuc(a1-3)]GlcNAc(b1-3)GalNAc
# Method in brief: as §1
# Fuc(a1-3)GlcNAc = biological target: Fuc(a1-3)GlcNAc
# Method in brief: as §1
# [10] = biological target: Fuc(a1-3)[Gal(b1-4)]GlcNAc(b1-3)Gal(b1-4)[Fuc(a1-3)]GlcNAc
# Method in brief: as §1
# [11] = biological target: Fuc(a1-3)[Gal(b1-4)]GlcNAc(b1-6)GalNAc
# Method in brief: as §1
# [12] = biological target: Fuc(a1-3)[Gal(b1-4)]GlcNAc6S
# Method in brief: as §1
# [13] = biological target: Gal(a1-3)Gal(b1-3)GlcNAc(b1-2)Man(a1-3)[Gal(a1-3)Gal(b1-3)GlcNAc(b1-2)Man(a1-6)]Man(b1-4)GlcNAc(b1-4)GlcNAc
# Method in brief: as §1
# [14] = biological target: Gal(a1-3)Gal(b1-4)GlcNAc(b1-3)GalNAc
# Method in brief: as §1
# [15] = biological target: Gal(a1-3)[Gal(a1-4)]Gal(b1-4)GlcNAc
# Method in brief: as §1
# Gal(b1-2)Gal = biological target: Gal(b1-2)Gal
# Method in brief: as §1
# Gal(b1-3)Gal = biological target: Gal(b1-3)Gal
# Method in brief: as §1
# Gal(b1-3)Gal(b1-4)GlcNAc = biological target: Gal(b1-3)Gal(b1-4)GlcNAc
# Method in brief: as §1
# Gal(b1-3)GalNAc = biological target: Gal(b1-3)GalNAc
# Method in brief: as §1
# Gal(b1-3)GalNAc(b1-3)Gal = biological target: Gal(b1-3)GalNAc(b1-3)Gal
# Method in brief: as §1
# [16] = biological target: Gal(b1-3)GalNAc(b1-4)Gal(b1-4)Glc
# Method in brief: as §1
# [17] = biological target: Gal(b1-3)GalNAc(b1-4)[Neu5Ac(a2-3)]Gal(b1-4)Glc
# Method in brief: as §1
# [18] = biological target: Gal(b1-3)[Neu5Ac(a2-6)]GalNAc
# Method in brief: as §1
# [19] = biological target: Gal(b1-4)GlcNAc(b1-2)Man(a1-3)[Man(a1-6)]Man(b1-4)GlcNAc(b1-4)GlcNAc
# Method in brief: as §1
# [20] = biological target: Gal(b1-4)GlcNAc(b1-2)[Gal(b1-4)GlcNAc(b1-6)]Man(a1-6)[GlcNAc(b1-4)][Gal(b1-4)GlcNAc(b1-2)Man(a1-3)]Man(b1-4)GlcNAc(b1-4)GlcNAc
# Method in brief: as §1
# [21] = biological target: Gal(b1-4)GlcNAc(b1-3)Gal(b1-4)GlcNAc(b1-3)Gal(b1-4)GlcNAc(b1-3)Gal(b1-4)GlcNAc(b1-2)Man(a1-3)[Gal(b1-4)GlcNAc(b1-3)Gal(b1-4)GlcNAc(b1-3)Gal(b1-4)GlcNAc(b1-3)Gal(b1-4)GlcNAc(b1-2)Man(a1-6)]Man(b1-4)GlcNAc(b1-4)GlcNAc
# Method in brief: as §1
# [22] = biological target: Gal(b1-4)GlcNAc(b1-3)Gal(b1-4)GlcNAc(b1-3)Gal(b1-4)GlcNAc(b1-3)Gal(b1-4)GlcNAc(b1-3)Gal(b1-4)GlcNAc(b1-2)Man(a1-3)[Gal(b1-4)GlcNAc(b1-3)Gal(b1-4)GlcNAc(b1-3)Gal(b1-4)GlcNAc(b1-3)Gal(b1-4)GlcNAc(b1-3)Gal(b1-4)GlcNAc(b1-2)Man(a1-6)]Man(b1-4)GlcNAc(b1-4)[Fuc(a1-6)]GlcNAc
# Method in brief: as §1
# [23] = biological target: Gal(b1-4)GlcNAc(b1-3)GalNAc
# Method in brief: as §1
# Gal3S(b1-4)GlcNAc = biological target: Gal3S(b1-4)GlcNAc
# Method in brief: as §1
# Gal6S(b1-4)GlcNAc = biological target: Gal6S(b1-4)GlcNAc
# Method in brief: as §1
# GalNAc(b1-4)GlcNAc = biological target: GalNAc(b1-4)GlcNAc
# Method in brief: as §1
# [24] = biological target: GalNAc(b1-4)GlcNAc(b1-2)Man
# Method in brief: as §1
# [25] = biological target: Glc(a1-6)Glc(a1-6)Glc(a1-6)Glc
# Method in brief: as §1
# GlcA(b1-3)GlcNAc = biological target: GlcA(b1-3)GlcNAc
# Method in brief: as §1
# [26] = biological target: GlcNAc(b1-2)[GlcNAc(b1-4)]Man(a1-3)[GlcNAc(b1-4)][GlcNAc(b1-2)Man(a1-6)]Man(b1-4)GlcNAc(b1-4)GlcNAc
# Method in brief: as §1
# [27] = biological target: GlcNAc(b1-2)[GlcNAc(b1-4)]Man(a1-3)[GlcNAc(b1-4)][GlcNAc(b1-2)[GlcNAc(b1-6)]Man(a1-6)]Man(b1-4)GlcNAc(b1-4)GlcNAc
# Method in brief: as §1
# [28] = biological target: Kdn(a2-3)Gal(b1-4)[Fuc(a1-3)]GlcNAc
# Method in brief: as §1
# [29] = biological target: Man(a1-2)Man(a1-2)Man(a1-3)Man
# Method in brief: as §1
# [30] = biological target: Neu5Ac(a2-3)Gal(b1-3)[Fuc(a1-4)]GlcNAc(b1-3)Gal(b1-4)[Fuc(a1-3)]GlcNAc
# Method in brief: as §1
# [31] = biological target: Neu5Ac(a2-3)Gal(b1-4)GlcNAc(b1-3)GalNAc
# Method in brief: as §1
# [32] = biological target: Neu5Ac(a2-3)Gal(b1-4)[Fuc(a1-3)]GlcNAc(b1-6)[Gal(b1-3)]GalNAc
# Method in brief: as §1
# [33] = biological target: Neu5Ac(a2-3)Gal6S(b1-4)GlcNAc
# Method in brief: as §1
# [34] = biological target: Neu5Ac(a2-6)Gal(b1-4)GlcNAc
# Method in brief: as §1
# [35] = biological target: Neu5Ac(a2-6)Gal(b1-4)GlcNAc(b1-3)Gal(b1-4)GlcNAc(b1-3)Gal(b1-4)GlcNAc(b1-2)Man(a1-3)[Neu5Ac(a2-6)Gal(b1-4)GlcNAc(b1-3)Gal(b1-4)GlcNAc(b1-3)Gal(b1-4)GlcNAc(b1-2)Man(a1-6)]GalNAc
# Method in brief: as §1
# [36] = biological target: Neu5Ac(a2-6)Gal(b1-4)GlcNAc(b1-3)Gal(b1-4)GlcNAc(b1-3)[Neu5Ac(a2-6)Gal(b1-4)GlcNAc(b1-3)Gal(b1-4)GlcNAc(b1-6)]GalNAc
# Method in brief: as §1
# [37] = biological target: Neu5Gc(a2-3)Gal(b1-3)GlcNAc
# Method in brief: as §1
binder,measurement,setting,value
B1,glycan array binding signal (z-score),[1],-0.173
same,glycan array binding signal (z-score),[2],-0.213
same,glycan array binding signal (z-score),[3],3.91
same,glycan array binding signal (z-score),[4],3.09
same,glycan array binding signal (z-score),[5],-0.235
same,glycan array binding signal (z-score),[6],-0.325
same,glycan array binding signal (z-score),[7],-0.207
same,glycan array binding signal (z-score),[8],-0.289
same,glycan array binding signal (z-score),[9],2.67
same,glycan array binding signal (z-score),Fuc(a1-3)GlcNAc,-0.151
same,glycan array binding signal (z-score),[10],-0.174
same,glycan array binding signal (z-score),[11],2.59
same,glycan array binding signal (z-score),[12],-0.014
same,glycan array binding signal (z-score),[13],0.636
same,glycan array binding signal (z-score),[14],-0.281
same,glycan array binding signal (z-score),[15],-0.238
same,glycan array binding signal (z-score),Gal(b1-2)Gal,0.077
same,glycan array binding signal (z-score),Gal(b1-3)Gal,4.26
same,glycan array binding signal (z-score),Gal(b1-3)Gal(b1-4)GlcNAc,2.99
same,glycan array binding signal (z-score),Gal(b1-3)GalNAc,3.86
same,glycan array binding signal (z-score),Gal(b1-3)GalNAc(b1-3)Gal,14.5
same,glycan array binding signal (z-score),[16],11.1
same,glycan array binding signal (z-score),[17],2.46
same,glycan array binding signal (z-score),[18],3.63
same,glycan array binding signal (z-score),[19],-0.238
same,glycan array binding signal (z-score),[20],-0.19
same,glycan array binding signal (z-score),[21],-0.022
same,glycan array binding signal (z-score),[22],-0.165
same,glycan array binding signal (z-score),[23],-0.111
same,glycan array binding signal (z-score),Gal3S(b1-4)GlcNAc,-0.261
same,glycan array binding signal (z-score),Gal6S(b1-4)GlcNAc,-0.027
same,glycan array binding signal (z-score),GalNAc(b1-4)GlcNAc,0.047
same,glycan array binding signal (z-score),[24],-0.281
same,glycan array binding signal (z-score),[25],-0.331
same,glycan array binding signal (z-score),GlcA(b1-3)GlcNAc,-0.277
same,glycan array binding signal (z-score),[26],-0.326
same,glycan array binding signal (z-score),[27],-0.303
same,glycan array binding signal (z-score),[28],-0.086
same,glycan array binding signal (z-score),[29],0.113
same,glycan array binding signal (z-score),[30],-0.234
same,glycan array binding signal (z-score),[31],-0.277
same,glycan array binding signal (z-score),[32],0.813
same,glycan array binding signal (z-score),[33],-0.311
same,glycan array binding signal (z-score),[34],-0.282
same,glycan array binding signal (z-score),[35],1.21
same,glycan array binding signal (z-score),[36],-0.146
same,glycan array binding signal (z-score),[37],-0.298
